What all share (test): qHTS profiling for inhibitors of Plasmodium falciparum proliferation (AID 504749); also: nearly all actives have a fitted effect of over 60% in size
Holding throughout (conditions): P. falciparum in erythrocytes, SYBR Green DNA, 72 h; series mostly up to 28.7 µM

One assay relates to ATS95. In short, it runs like this: (§1)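 Parasite proliferation within erythrocytes, 72 h exposure. Endpoint: SYBR Green I fluorescence after overnight lysis at room temperature. Controls: 0.29 uM artemisinin, DMSO.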
A further assay relates to C2A. In short, it runs like this: as §1
In another assay the test system is CP185. The method, boiled down:
as §1

The next assay deals with CP191. In short, it runs like this: as §1
A further assay has as its system CP192. In short, it runs like this: as §1
A further assay deals with CP194. In short, it runs like this:
as §1

The subject of the next assay is CP201. In short, it runs like this: as §1
Another assay has as its system CP203. The method, boiled down:
as §1

A further assay deals with CP211. In short, it runs like this:
as §1

In another assay the test system is CP215. The method, boiled down:
as §1

Another assay has as its system CP217. The method, boiled down: as §1
A further assay relates to CP237. In short, it runs like this:
as §1

The next assay concerns CP238. In short, it runs like this:
as §1

The subject of the next assay is CP247. The method, boiled down:
as §1

Another assay concerns CP250. The method, boiled down:
as §1

For another assay, the system named is CP252. In short, it runs like this: as §1
The subject of the next assay is CP256. The method, boiled down:
as §1

Another assay deals with CP260. The method, boiled down: as §1
For the next assay, the system named is CP262. In short, it runs like this:
as §1

A further assay relates to CP265. In short, it runs like this:
as §1

Records with an inconclusive call do not appear. Activity calls are given as the source filed them. Calls follow the shape of the dose curve; as a rule, active = well fitted inhibition curve with a large enough effect; inconclusive = small, poorly fitted or top-dose-only effect; inactive = flat fitted curve, though single readings scatter.
Potency is read from the fitted curve at half-maximal effect.

As for `Cc1ccc(S(=O)(=O)NC(=O)NC2CCCCC2)cc1`, the Potency result in the assay on ATS95, in the assay with C2A, in the assay on CP185, in the assay on CP203, with CP215 and in the assay on CP237 was “inactive” throughout. The Potency entry in the assay with CP238, in the assay with CP247, with CP250, with CP260 and with CP265 was “inactive” in each case. Further, the outcome with CP191, in the assay on CP192, in the assay with CP194, in the assay on CP201, in the assay on CP211 and with CP217 was inactive. Besides, the outcome in the assay on CP252, with CP256 and in the assay with CP262 was inactive.
In the case of `N[C@@H](Cc1ccc(O)cc1)C(=O)O`, the Potency result in the assay with ATS95, in the assay with C2A, in the assay on CP185, in the assay on CP203, in the assay on CP215 and with CP237 was “inactive” each time. Also, the Potency entry in the assay on CP238, in the assay on CP247, with CP250, in the assay on CP260 and in the assay on CP265 was “inactive” each time. In addition, the compound was classed as inactive in the assay on CP191, in the assay on CP192, with CP194, with CP201, in the assay on CP211 and in the assay with CP217. The compound was classed as inactive in the assay with CP252, in the assay on CP256 and in the assay with CP262.
`CC(=O)Nc1ccc(C(=O)O)cc1`: the Potency result in the assay with ATS95, in the assay with C2A, in the assay on CP185, in the assay on CP203, with CP215 and with CP237 was “inactive” each time. Besides, the Potency entry in the assay on CP238, in the assay on CP247, in the assay with CP250, in the assay with CP260 and in the assay on CP265 was “inactive” in each case. In addition, the compound was classed as inactive in the assay with CP191, in the assay with CP192, in the assay with CP194, in the assay on CP201, with CP211 and in the assay with CP217. Also, the result in the assay on CP252, in the assay on CP256 and in the assay on CP262 was inactive.
Turning to `CCS(=O)(=O)CCn1c([N+](=O)[O-])cnc1C`, the Potency entry in the assay with ATS95, in the assay on C2A, with CP185, in the assay with CP203, in the assay with CP215 and in the assay with CP237 was “inactive” in each case. For the same compound, the Potency result in the assay on CP238, in the assay on CP247, in the assay with CP250, in the assay with CP260 and in the assay on CP265 was “inactive” throughout. Also, the compound was called inactive in the assay with CP191, with CP192, with CP194, with CP201, in the assay on CP211 and with CP217. In addition, the outcome with CP252, in the assay on CP256 and with CP262 was inactive.
`Cc1cc(=O)[nH]c(=S)[nH]1`: the Potency result with ATS95, in the assay with C2A, with CP185, in the assay on CP203, with CP215 and with CP237 was “inactive” in each case. Besides, the Potency result in the assay on CP238, in the assay on CP247, in the assay with CP250, in the assay with CP260 and in the assay on CP265 was “inactive” each time. For the same compound, the compound was classed as inactive with CP191, with CP192, in the assay on CP194, in the assay on CP201, in the assay on CP211 and in the assay on CP217. Moreover, the result in the assay on CP252, with CP256 and with CP262 was inactive.
As for `CCCCCCCC(=O)OCC(COC(=O)CCCCCCC)OC(=O)CCCCCCC`, the Potency result in the assay with ATS95, in the assay on C2A, in the assay with CP185, with CP203, with CP215 and in the assay on CP237 was “inactive” each time. Also, the Potency entry in the assay on CP238, with CP247, in the assay on CP250, with CP260 and with CP265 was “inactive” each time. For the same compound, the call with CP191, with CP192, in the assay on CP194, with CP201, in the assay with CP211 and in the assay on CP217 was inactive. In addition, the call in the assay on CP252, in the assay on CP256 and with CP262 was inactive.
For `CC(=O)SC[C@@H](Cc1ccccc1)C(=O)NCC(=O)OCc1ccccc1`, the Potency entry with ATS95, in the assay with C2A, in the assay with CP185, with CP203, in the assay with CP215 and in the assay on CP237 was “inactive” in each case. The Potency entry in the assay with CP238, in the assay on CP247, in the assay on CP250, in the assay on CP260 and in the assay with CP265 was “inactive” in each case. Besides, the result in the assay with CP191, in the assay on CP192, in the assay with CP194, with CP201, in the assay with CP211 and with CP217 was inactive. For the same compound, the outcome in the assay on CP252, with CP256 and in the assay with CP262 was inactive.
As for `C[C@@H](N)C(=O)O`, the Potency entry in the assay with ATS95, in the assay on C2A, in the assay with CP185, in the assay with CP237, in the assay with CP238 and in the assay with CP247 was “inactive” throughout. In addition, the Potency entry with CP250, in the assay on CP260 and in the assay with CP265 was “inactive” in each case. For the same compound, the compound was called inactive in the assay with CP191, in the assay on CP192, in the assay on CP194, in the assay on CP201, in the assay on CP211 and with CP217. The compound was classed as inactive in the assay with CP252, in the assay with CP256 and in the assay with CP262. Besides, the figures for the Potency in the assay with CP203 and in the assay with CP215 were 9.53 µM (active) and 1.69 µM (active), respectively.
As to `Cc1c(Cn2ccnc2)c2ccccc2n1CCC(=O)O`, the Potency entry with ATS95, in the assay with C2A, in the assay on CP185, in the assay with CP203, in the assay with CP215 and with CP237 was “inactive” in each case. Further, the Potency result in the assay with CP238, in the assay on CP247, in the assay with CP250, with CP260 and in the assay on CP265 was “inactive” throughout. Moreover, the result in the assay on CP191, with CP192, in the assay with CP194, in the assay with CP201, in the assay on CP211 and in the assay on CP217 was inactive. In addition, the compound was classed as inactive in the assay with CP252, in the assay on CP256 and with CP262.
With `C=CCNC(N)=S`, the Potency entry with ATS95, with C2A, in the assay on CP185, with CP203, in the assay on CP215 and in the assay on CP237 was “inactive” throughout. Further, the Potency entry with CP238, with CP247, in the assay with CP250, with CP260 and in the assay with CP265 was “inactive” throughout. Also, the compound was classed as inactive with CP191, in the assay with CP192, with CP194, in the assay on CP201, in the assay with CP211 and in the assay with CP217. The compound was classed as inactive in the assay with CP252, in the assay on CP256 and with CP262.
Consider `NC(=O)CC[C@@H](N)C(=O)O`, for which the Potency result with ATS95, in the assay on C2A, in the assay on CP185, in the assay with CP203, in the assay with CP215 and in the assay with CP237 was “inactive” each time. Also, the Potency result in the assay with CP238, in the assay on CP247, in the assay with CP250, in the assay with CP260 and with CP265 was “inactive” each time. The outcome with CP191, in the assay on CP192, in the assay with CP194, in the assay with CP201, in the assay on CP211 and in the assay with CP217 was inactive. In addition, the call in the assay with CP252, with CP256 and in the assay with CP262 was inactive.
As for `C[N+](C)(C)CC[N+]1(C)Cc2c(Cl)c(Cl)c(Cl)c(Cl)c2C1`, the Potency entry with ATS95, with C2A, in the assay on CP185, in the assay on CP203, in the assay on CP215 and in the assay with CP237 was “inactive” each time. Also, the Potency result in the assay with CP238, in the assay on CP247, in the assay on CP250, in the assay on CP260 and with CP265 was “inactive” each time. Besides, the outcome in the assay with CP191, in the assay on CP192, in the assay on CP194, in the assay with CP201, in the assay on CP211 and with CP217 was inactive. The outcome in the assay on CP252, in the assay with CP256 and with CP262 was inactive.
Consider `CC(=O)Nc1ccc(OCCOCCOc2ccc(NC(C)=O)cc2)cc1`, for which the Potency entry with ATS95, in the assay with C2A, in the assay with CP185, with CP203, with CP215 and in the assay on CP237 was “inactive” each time. The Potency entry with CP238, with CP250, in the assay on CP260 and in the assay with CP265 was “inactive” in each case. In addition, the compound was called inactive with CP191, in the assay with CP192, with CP194, in the assay on CP201, in the assay on CP211 and in the assay with CP217. Besides, the outcome in the assay with CP252, in the assay on CP256 and in the assay on CP262 was inactive.

Source of the values: PubChem BioAssay (NCATS).
